This passage reports outcome results from PubChem BioAssay AID720610 (Broad Institute, 2013).

Records with an inconclusive call do not appear. Calls of active or inactive are those of the source.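 How the source made its calls: active means compounds whose fitted half-maximal signal loss occurs at or below twice the top dose at every exposure time; inconclusive means exposure times disagree on the call; inactive means the rest.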

A short description of the assay: cytotoxicity in HeLa cells, metabolic dye – Alamar Blue fluorescence, 8-48 h, dry powder, mechanism study for HRAS target identification, late-stage follow-up (AID 720610). (The colour change of resazurin is a common sign of viable cells or microbes.)

Consider `CCC(=O)N(c1ccc(OC)c(Cl)c1)C(C(=O)NCCc1ccccc1)c1cccs1` (configuration not stated), for which the outcome was inactive. As for `Cc1onc(C(=O)N2CCN(C(c3ccncc3)c3ccncc3)CC2)c1[N+](=O)[O-]`, the entry is “inactive”.
